{"source": "PubChem BioAssay (NCATS)", "note": "Values joined by “and” are separate entries in the source; they are usually repeats but may differ in a detail not shown here. Equal entries are not always repeated. Records with an inconclusive call do not appear. A number with no mark means an inactive call. Active and inactive are the calls of the source. Calls follow the shape of the dose curve; as a rule, active = well fitted activation curve with a large enough effect; inconclusive = small, poorly fitted or top-dose-only effect; inactive = no such curve, though single readings can be large or run the other way. Potency is read from the fitted curve at half-maximal effect.", "data": [{"biological_target": "Cellular tumor antigen p53 (Homo sapiens) (UniProt P04637)", "sequence (P04637 whole entry, looked up)": "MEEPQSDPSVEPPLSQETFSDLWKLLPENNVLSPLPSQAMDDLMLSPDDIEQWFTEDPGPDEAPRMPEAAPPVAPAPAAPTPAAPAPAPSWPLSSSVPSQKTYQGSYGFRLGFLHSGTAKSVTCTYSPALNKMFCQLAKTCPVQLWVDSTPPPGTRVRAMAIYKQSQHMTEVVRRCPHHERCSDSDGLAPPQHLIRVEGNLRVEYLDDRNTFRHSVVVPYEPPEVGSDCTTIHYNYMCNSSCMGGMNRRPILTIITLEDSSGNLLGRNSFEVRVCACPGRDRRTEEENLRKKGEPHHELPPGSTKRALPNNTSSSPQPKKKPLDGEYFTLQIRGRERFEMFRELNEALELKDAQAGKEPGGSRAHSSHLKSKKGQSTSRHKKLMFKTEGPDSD", "experiment": "Primary qHTS for small molecule compounds that upregulate eGFP-tagged delta133p53alpha (in N-terminal) cells. (AID 2060322); also: nearly all actives have a fitted effect of over 75% in size;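 as to activation: cells pre-induced with doxycycline then dosed without doxycycline; series mostly up to about 56 µM; 0% = DMSO vehicle and 100% = reference activator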", "conditions": "NCI-H358 eGFP-delta133p53alpha fluorescence, 24 h; activation: active compounds read high", "text": "Assay Development and Screening Technology\nNational Center for Advancing Translational Sciences (NCATS),\nNational Institute of Health (NIH), Rockville, Maryland\nCellular senescence (CS) is one of the hallmarks of aging and age-related diseases. Senescent cells are characterized by an irreversible growth arrest, an increase in senescence-associated beta-galactosidase (SA-beta-gal) activity and p16INK4a expression, an activation of the DNA damage response pathways, and the emergence of a senescence-associated secretory phenotype (SASP).\nDelta133p53alpha, a human/primate-specific p53 protein isoform, delays or inhibits the induction of CS and SASP in various types of human cells, including progeria-derived fibroblasts, primary normal astrocytes, and CD8+ T lymphocytes. Induction of delta133p53alpha with small molecule compounds may provide therapeutic opportunities for inhibition of senescence/SASP-associated pathologies in progeria syndromes, astrocyte-mediated neuroprotection in neurodegenerative diseases, and possibly prevention and treatment of a wider range of senescence- and aging-associated diseases.\nHere we report the development and validation of a cell-based quantitative high throughput screening (qHTS) assay in 1,536-well format. This qHTS assay uses the NCI-H358 cell line with doxycycline-inducible expression of enhanced green fluorescent protein (eGFP)-tagged delta133p53alpha, which allows efficient and highly quantitative measurement of the protein levels.\nPROTOCOL TABLE (as described by Inglese J, Shamu CE and Guy RK. 2007)\nSEQUENCE No. (e.g., 1, 2, 3, etc.); […] (e.g., Cells, Incubation, Reagent, etc.); VALUE; DESCRIPTION.\n1; Cells; 4uL; 800 doxycycline treated cells / well in doxycycline-free media, 1536-well black, clear-bottom low base Aurora microplates.\n2; Compounds; 23 nL; Kalypsis pin tool (Wako) equipped with 1536-well pin heads, 5-azacytidine positive control.\n3; Incubation; 24 hr; 37C, 5% CO2; 95% relative humidity.\n4; Aspiration; 1x; BioTek EL406 washer dispenser (Agilent).\n5; Fixing; 3.5% paraformaldehyde, BioTek EL406 washer dispenser (Agilent).\n6; Washing; 1x PBS; BioTek EL406 washer dispenser (Agilent).\n7; Nuclei staining; 1:1000 dilution of Hoechst 33342 (Thermofisher), BioTek EL406 washer dispenser (Agilent).\n8; Incubation; 20 min; in the dark at room temperature.\n9; Washing; 2x, 1x PBS (ThermoFisher), BioTek EL406 washer dispenser (Agilent).\n10; Reagent; 10 uL; 1x PBS per well, sealed with clear adhesive tape.\nNOTES (numbers refer to sequence numbers above).\n1. NCI-H358 cells expressing eGFP-tagged delta133p53alpha were grown in T75 culture flasks and treated with doxycycline for 24h, at 10 ng/ml for eGFP-D133p53a cells (N-terminal cell) and 100 ng/ml for D133p53a-eGFP cells (C-terminal cells). Cells were trypsinized, counted using a Counted 3 Automated Cell Counter (Thermo Fisher), and diluted to a concentration of 200,000 cells/ml. A Multidrop Combi Reagent Dispenser (ThermoFisher) was used to dispense 800 cells/well in […] of doxycycline-free media, into 1536-well black/clear bottom low base plates (AuroraMicroplates).\n2. After plating cells, 23 nl of compound library, DMSO vehicle control or positive control (5-azacytidine) were transferred by Pin Tool (Wako). The plate map layout was the same for each plate: (column 1) non-doxycycline treated cells + DMSO vehicle control; (column 2) doxycycline treated cells + DMSO vehicle control baseline; (column 3) doxycycline treated cells + positive control 57.5 uM final concentration 5-azacytidine; (column 4) doxycycline treated cells + serial dilution of 5-azacytidine, 16-point 1:2 titration spanning 1.8 nM to […] final concentration; (columns 5-48) doxycycline treated cells + titration of library compounds.\n3. Cells were incubated at 37 °C, 5 % CO2, 95% RH with breathable metal lid for 24h.\n4-10. […] After two washes, 10 ul of 1X PBS (Thermo Fisher) was dispensed to each well. Clear adhesive plate seals (VWR) were applied and plates stored at 4 °C.\n11. […]", "values": [{"smiles": "CCCCCCCCCC(=O)O[C@H]1CC[C@H]2[C@@H]3CCC4=CC(=O)CC[C@@H]4[C@H]3CC[C@]12C", "activation": "2.82%"}, {"smiles": "CC1COC2(c3ccccc3Cl)c3cc(Cl)ccc3NC(=O)CN12", "note": "(stereo not given)", "activation": "28.5%"}, {"smiles": "COP(=S)(OC)SCN1C(=O)c2ccccc2C1=O", "Potency": "21.9 µM (active)"}, {"smiles": "NC1=NC(=O)C(c2ccccc2)O1", "note": "(stereo not given)", "activation": "0.565%"}, {"smiles": "C=CCN1C[C@H](C)N([C@H](c2ccc(C(=O)N(CC)CC)cc2)c2cccc(OC)c2)C[C@H]1C", "activation": "-16.4% and -0.333%"}, {"smiles": "NC1CCc2cc(O)c(O)cc2C1", "note": "(stereo not given)", "activation": "-13%"}, {"smiles": "C[C@H]1CN(Cc2ccc(CC(=O)N3CCC(Nc4cccc(F)c4)CC3)cc2)CCN1", "activation": "-12.4%"}, {"smiles": "O=C(N1CCOCC1)N1CCN(c2ccc(Cl)cc2)CC1", "activation": "10%"}, {"smiles": "O=C(Nc1ccc(Br)cc1)c1cc(Br)cc(Br)c1O", "activation": "29.9%"}, {"smiles": "Sc1ccccc1Cl", "activation": "-0.837%"}, {"smiles": "C=CC(C)(C)c1[nH]c2cccc3c2c1C[C@@H]1[C@@H]3[C@@H](OC(C)=O)[C@H](C)CN1C", "activation": "1.53%"}, {"smiles": "CC(C)[N+](C)(CCC(C(N)=O)(c1ccccc1)c1ccccc1)C(C)C", "activation": "27.7%"}, {"smiles": "Cc1sc2c(c1C)C(c1ccc(Cl)cc1)=NC(CC(=O)Nc1ccc(O)cc1)c1nnc(C)n1-2", "note": "(stereo not given)", "activation": "-21.2%"}, {"smiles": "C[CH2][Hg][S]c1ccccc1C(=O)O", "Potency": "3.89 µM (active)"}, {"smiles": "CCCOC(=O)Cc1ccc(OCC(=O)N(CC)CC)c(OC)c1", "activation": "4.33%"}, {"smiles": "CC(C)[C@]12O[C@H]1[C@@H]1O[C@]13[C@]1(O[C@H]1C[C@H]1C4=C(CC[C@@]13C)C(=O)OC4)[C@@H]2O", "Potency": "0.269 µM (active)"}, {"smiles": "COC(C)(C)CCCC(C)C/C=C/C(C)=C/C(=O)OC(C)C", "note": "(stereo not given)", "activation": "-11.9%"}, {"smiles": "COc1cc(CCNCc2ccccc2O)c(OC)cc1C#N", "activation": "-6.21%"}, {"smiles": "C=C(C)[C@@]12O[C@@H]1[C@@]1(C)C(=CC2=O)CC[C@@H](OC(C)=O)[C@@H]1C", "Potency": "30.1 µM (active)"}, {"smiles": "COc1ccc(N(C(=O)Oc2c(C)cccc2C)c2ccnc(Nc3ccc(N4CCN(C)CC4)cc3)n2)c(OC)c1", "activation": "-14.2%"}, {"smiles": "C[C@@H]1C(=O)O[C@H]2[C@H](O)[C@@]34[C@@H]5OC(=O)[C@@]3(O[C@@H]3OC(=O)[C@@H](O)[C@@]34[C@H](C(C)(C)C)[C@H]5O)[C@@]12O", "activation": "2.68%"}, {"smiles": "O=c1ccc2[nH]cc(C3=CCNCC3)c2[nH]1", "activation": "-8.35%"}, {"smiles": "Cc1cc(C(=O)CN2CCCC2)c(C)n1-c1ccc(F)cc1", "activation": "10% and -5.25%"}, {"smiles": "CC/C=C/C=C/C1(C)OC(OC)=C(C(=O)C2C(C)C(=O)c3cc(OC)c(O)c(O)c3C2(C)O)C1=O", "note": "(stereo not given)", "activation": "0.893%"}, {"smiles": "C[C@H]1O[C@@H](O[C@H]2[C@@H](O)C[C@H](O[C@H]3[C@@H](O)C[C@H](O[C@H]4CC[C@@]5(C)[C@H](CC[C@@H]6[C@@H]5CC[C@]5(C)[C@@H](C7=CC(=O)OC7)CC[C@]65O)C4)O[C@@H]3C)O[C@@H]2C)C[C@H](O)[C@@H]1O", "activation": "5.34%"}, {"smiles": "CC(=O)[C@H]1CCC2C3CC[C@H]4C[C@H](O)CC[C@]4(C)C3CC[C@@]21C", "note": "(stereo not given in full)", "activation": "-16.4%"}, {"smiles": "C/C=C(\\C)C(=O)OC1C2C3(C)CCC(OC4CC(OC)C(OC5OC(C)C(O)C(OC)C5O)C(C)O4)CC3CCC23OC32CCC(C(C)=O)C2(C)C1OC(=O)/C(C)=C/C", "note": "(stereo not given)", "activation": "12.5%"}, {"smiles": "CC1Sc2c(C(=O)O)c(=O)c3cc(F)c(N4CCNCC4)cc3n21", "note": "(stereo not given)", "activation": "-8.47%"}, {"smiles": "C=CCN1C[C@@H](C)N([C@H](c2ccc(C(=O)N(CC)CC)cc2)c2cccc(OC)c2)C[C@@H]1C", "activation": "-25.3%"}, {"smiles": "CN(C)CCc1c[nH]c2ccc(CN3CCN(C)S3(=O)=O)cc12", "activation": "-4.3%"}, {"smiles": "C[N+]1(C)CCN(c2ccccc2)CC1", "activation": "-0.912%"}, {"smiles": "N[C@@H](Cc1ccc(N(CCCl)CCCl)cc1)C(=O)O", "activation": "29.4%"}, {"smiles": "CC(=O)OC[C@]12C[C@H](OC(C)=O)C(C)=C[C@H]1O[C@@H]1[C@H](O)[C@@H](O)[C@@]2(C)[C@]12CO2", "Potency": "0.467 µM (active)"}, {"smiles": "C=C1C2(C)CC3C(C)(O)C4=CC(=O)OC(C)(C)C4=CCC3(C)C13C(=O)OC(C)C3(O)C2=O", "note": "(stereo not given)", "activation": "-0.763%"}, {"smiles": "CNC(C)Cc1ccc2c(c1)OCO2", "note": "(stereo not given)", "activation": "17.5%"}, {"smiles": "CNC(=O)N1N=C(c2ccc(N)cc2)c2cc3c(cc2CC1C)OCO3", "note": "(stereo not given)", "activation": "34.7%"}, {"smiles": "C#CC(O)(C=CCl)CC", "note": "(stereo not given)", "activation": "19.8%"}, {"smiles": "CN1C(=O)C(Cc2ccc3ccccc3c2)N=C(c2ccc(O)cc2)c2cc(Cl)ccc21", "note": "(stereo not given)", "activation": "10.3%"}, {"smiles": "C#CC1(O)CCC2C3CCC4=CC(=O)CCC4=C3C=CC21C", "note": "(stereo not given)", "activation": "-16.3%"}, {"smiles": "COc1ccc2[nH]cc(CCN)c2c1", "activation": "-19.1%"}]}]}
